# Source: PubChem BioAssay AID1851 (National Center for Advancing Translational Sciences (NCATS), 2009)
# About 5,100 (32%) of roughly 16,000 compounds were called active. Another 25% or so got no clear call; they are omitted. Calls come from the whole dose curve; as a rule, active = well fitted curve in the direction sought with a large enough effect; inconclusive = small, poorly fitted or top-dose-only effect, or effect the other way; inactive = no such curve, though single readings can be large or run the other way. The list shows a part of the results.
# Molecular target: Cytochrome P450 3A4 (Homo sapiens) (UniProt P08684)
# Test: Cytochrome panel assay with activity outcomes
# Details: recombinant CYP, pro-luciferin dealkylation, luminescence, p450-cyp3a4; series mostly up to 57.1 µM
# % is set by controls: 0 for no effect and ±100 for the full control effect.
# Cytochrome P450 3A4 (Homo sapiens), sequence (P08684 whole entry, looked up): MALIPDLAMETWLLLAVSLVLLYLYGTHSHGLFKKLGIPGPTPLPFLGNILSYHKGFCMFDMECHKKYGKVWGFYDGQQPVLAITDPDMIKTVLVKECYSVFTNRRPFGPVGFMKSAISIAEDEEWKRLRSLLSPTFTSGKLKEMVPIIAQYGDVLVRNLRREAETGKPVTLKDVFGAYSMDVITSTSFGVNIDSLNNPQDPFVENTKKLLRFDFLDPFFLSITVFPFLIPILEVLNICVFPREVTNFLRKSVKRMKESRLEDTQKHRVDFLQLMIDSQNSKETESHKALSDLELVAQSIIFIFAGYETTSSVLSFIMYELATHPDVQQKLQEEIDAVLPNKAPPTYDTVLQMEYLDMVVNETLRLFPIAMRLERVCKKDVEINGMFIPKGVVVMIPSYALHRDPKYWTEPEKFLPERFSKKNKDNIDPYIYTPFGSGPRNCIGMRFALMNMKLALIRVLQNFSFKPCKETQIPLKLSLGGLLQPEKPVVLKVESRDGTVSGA
Structure (SMILES),"activity, negative = inhibition",AC50
C[C@@H](CN1c2ccccc2Sc2ccccc21)N(C)C,–,inactive
CN(Cc1ccco1)c1nc(-c2ccoc2)nc2ccccc12,–,25.1 µM (active)
CCNC(=O)NC1(C(=O)Nc2ccc3c(c2)OCCO3)CCCCC1,–,inactive
CN1CCC2(CC1)C1CN(C)CC=C1C(C#N)=C(N)C2(C#N)C#N (centres undefined),–,inactive
COc1ccc(OCCNS(=O)(=O)c2ccc3oc4ccccc4c3c2)cc1,–,7.08 µM (active)
Cc1sc2c(c1C)c(=O)n(-c1ccccc1)c1nnc(C)n21,–,inactive
CCN1C(=O)[C@H]2[C@@H]3[C@H](O)C=CC(=O)[C@H]3CC[C@H]2C1=O,-12.1% [at 11.4 µM] (inactive),–
COc1ccc(-n2c(=O)c(C)nc3cnc(Nc4ccccc4)nc32)cc1,–,12.6 µM (active)
CC(C)c1ccccc1-n1c(SCC(=O)N2CCN(c3ccccc3)CC2)nnc1-c1cccnc1,–,0.501 µM (active)
CCn1c2ccccc2c2nnc(NCCCO)nc21,-11.6% [at 11.4 µM] (inactive),–
Cc1noc(C)c1-c1ccc2ncnc(NCc3cccs3)c2c1,–,10 µM (active)
CCNC(=O)CC1C(=O)N(c2ccc(F)cc2)C(=O)N1CCc1ccc(OC)cc1 (centres undefined),–,7.08 µM (active)
O=C(CN(Cc1ccco1)C(=O)c1cccc(Cl)c1)Nc1c(Cl)cc(Cl)cc1Cl,–,11.2 µM (active)
O=c1oc2cc(Oc3ccc(C(F)(F)F)cc3[N+](=O)[O-])ccc2c2c1CCCC2,–,inactive
O=C(c1cnccn1)N1CCC[C@@]2(CCN(Cc3ccncc3)C2)C1,–,15.8 µM (active)
O/N=C/c1cc(Cl)ccc1OCc1cccc2ccccc12,–,7.94 µM (active)
CC(=O)Nc1c2c3c(cccc3n(C)c1=O)C(=O)c1ccccc1-2,–,17.8 µM (active)
O=C(Nc1cccc2cccnc12)[C@@H]1[C@@H](C(=O)O)[C@H]2CC[C@@H]1O2,-18.7% [at 11.4 µM] (inactive),–
C[C@H](CO)NC(=O)[C@H](C)[C@H]1C[C@]1(C)[C@H](NC(=O)OCc1ccccc1)c1ccccc1,–,3.98 µM (active)
CC1=C(C(N)=O)C(c2cccs2)n2nc(-c3cccc(Cl)c3)nc2N1 (centres undefined),–,12.6 µM (active)

Structure (SMILES),"activity, negative = inhibition",AC50
COc1cccc(-c2nc(Nc3ccncc3)c3ccccc3n2)c1,–,2.51 µM (active)
COc1ccc2cc(C)c3nnc(SCC(=O)Nc4nc(-c5ccccc5)cs4)n3c2c1,–,2.24 µM (active)
Cc1ccccc1NC1=NC(=S)N(c2ccccc2)C12CCOC(C)(C)C2 (centres undefined),–,10 µM (active)
CCN(CC)CCOc1ccc(/C(=C(\Cl)c2ccccc2)c2ccccc2)cc1,-27.7% [at 25.6 µM] (inactive),–
COc1ccc(C(=O)Nc2cccc3c2C(=O)NC3=O)cc1S(=O)(=O)N1CCOCC1,1.45% [at 2.29 µM] (inactive),–
Nc1cc(=O)nc(SCC(=O)Nc2cccc3ccccc23)n1CCc1ccccc1,–,0.126 µM (active)
CCN=C(Nc1cccc(F)c1)SC1CC(=O)N(c2ccc(OC)cc2)C1=O (centres undefined),–,6.31 µM (active)
Cc1nnc(NC(=O)CSc2ncnc3c2cnn3-c2ccccc2C)s1,–,inactive
COc1ccc(C/C(N)=N/OC(=O)Cc2ccccc2)cc1OC,–,3.16 µM (active)
CN(C)CCNc1ccccn1,-5.4% [at 11.4 µM] (inactive),–
CN(C)C(=O)c1ccc(-c2ccc3ncnc(N4CCNCC4)c3c2)cc1,–,inactive
COc1cccc2cc3c(=O)oc4ccccc4c3nc12,-6.03% [at 2.29 µM] (inactive),–
CSc1nc(C)c(CCOC(=O)c2cccc(C)c2)c(=O)[nH]1,–,inactive
c1ccc(-n2cnc3cc(NCc4cccs4)ccc32)cc1,–,7.08 µM (active)
Fc1ccc(Nc2ccnc(-c3ccccc3C(F)(F)F)n2)cc1,–,12.6 µM (active)
Cc1cc(Cl)nc(NC(=O)CSc2ccc(Cl)cc2)n1,-7.2% [at 11.4 µM] (inactive),–
C[C@@H]1O[C@H](O[C@@H]2[C@@H](Oc3cc(O)c4c(c3)O[C@H](c3ccc(O)cc3)CC4=O)O[C@@H](CO)[C@@H](O)[C@H]2O)[C@@H](O)[C@H](O)[C@@H]1O,–,inactive
Cc1ncc(CSC(=N)N)n1Cc1ccccc1,6.78% [at 11.4 µM] (inactive),–
CC1CCCC(C)N1C(=O)c1cc(-c2ccc(Cl)c(Cl)c2)on1 (centres undefined),–,12.6 µM (active)
O=C(/C=C/c1ccc2c(c1)OCO2)NCCSCc1cccc(Cl)c1,18.2% [at 2.29 µM] (inactive),–

Structure (SMILES),"activity, negative = inhibition",AC50
NC(=O)c1nn(-c2ccccc2)c(=O)cc1O,–,inactive
Fc1cccc(CSc2ncnc3c2ncn3[C@H]2CCCS2)c1,-11.8% [at 11.4 µM] (inactive),–
NCCS(=O)O,–,inactive
CCN=C1NN=C(c2ccc(C)cc2)CS1,–,15.8 µM (active)
N=C(N)c1ccccc1,–,inactive
COCCNC(=O)c1cn(Cc2c(F)cccc2Cl)nn1,–,inactive
COc1ccc2nc(C)cc(SCC(=O)NNC(=O)COc3ccc(C)cc3)c2c1,–,2.24 µM (active)
Cc1ccc(CNC(=O)C2CC(c3ccccc3[N+](=O)[O-])=NO2)cc1 (centres undefined),-29.5% [at 2.29 µM] (inactive),–
COc1ccc(-c2csc(N3C(=N)SCC3=O)n2)cc1,–,inactive
COc1cccc(NC(=S)NNC(=O)C(C)n2nc(C)c([N+](=O)[O-])c2C)c1 (centres undefined),-29.4% [at 2.29 µM] (inactive),–
Nc1ccccc1C(=O)/C=C\c1ccc2c(c1)OCO2,–,3.16 µM (active)
CCc1nnc(NC(=O)CSc2nc3cc4c(cc3cc2C)OCCO4)s1,–,14.1 µM (active)
COc1ccc(Oc2ncc3ncc(=O)n(C[C@H]4CCCO4)c3n2)cc1,–,12.6 µM (active)
CCOc1cc(C)c(S(=O)(=O)Nc2ccc3cn[nH]c3c2)cc1C,–,0.316 µM (active)
CCC(Sc1nc2cc3c(cc2c(=O)n1Cc1ccco1)OCO3)C(=O)Nc1cccc(OC)c1 (centres undefined),–,1.26 µM (active)
CS(=O)(=O)N1CCC2(CC1)CN(Cc1cc(C(F)(F)F)cc(C(F)(F)F)c1)C2,–,inactive
NC(=O)c1ccc[n+](CC(=O)OCCC23CC4CC(CC(C4)C2)C3)c1,-1.21% [at 2.29 µM] (inactive),–
CCc1nc(SCC(=O)c2ccc(Cl)s2)c2oc3ccccc3c2n1,–,7.94 µM (active)
O=C(O)C1CCCN1C(=O)OCc1ccccc1 (centres undefined),–,inactive
